The record followed here is PubChem BioAssay (Tox21).

Assay [1] in a line: qHTS assay to identify small molecule agonists of the vitamin D receptor (VDR) signaling pathway - cell viability counter screen (AID 743224). Further: nearly all actives have a fitted effect of over 50% in size. A digest of the protocol:
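Here cell health was gauged by luminescent ATP detection (CellTiter-Glo, 30 min RT) in VDR-bla cells that had been incubated with test compounds for 16 h at 37C and 5% CO2.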

Assay [2] in a line: qHTS assay to identify small molecule antagonists of the vitamin D receptor (VDR) signaling pathway - cell viability counter screen (AID 743225). Further: nearly all actives have a fitted effect of over 50% in size. A digest of the protocol: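 Same-well multiplex: following 16 h treatment of HEK 293T cells carrying a UAS-driven beta-lactamase reporter with compound and agonist (3 nM final), and a 2 h FRET substrate step, CellTiter-Glo was added and luminescence read after 30 min.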

Assay [3] is described as follows: qHTS assay to identify small molecule agonists of the NFkB signaling pathway (AID 1159509; active means well fitted curve in the direction sought with a large enough effect in the signal ratio in the repeat runs, not every such curve was filed as active; the % refers to the signal ratio). A digest of the protocol:
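NFkB-bla ME-180 cells with a beta-lactamase reporter under an NF-kB response element were plated overnight, treated with compounds in DMSO for 5 hr at 37 C, then loaded with FRET substrate for 1.5 hr at room temperature.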
On the technique in general: qHTS replaces the single test concentration by a dilution series.

Assay [4] in a line: qHTS assay to identify small molecule agonists of the endoplasmic reticulum stress response signaling pathway (AID 1159516; active means well fitted activation curve with a large enough effect in the signal ratio in the repeat runs, not every such curve was filed as active; the % refers to the signal ratio). The gist of the method:
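Reporter HeLa cells (ESRE-beta-lactamase) underwent 5 hr compound incubation at 37 C and 5% CO2 in quantitative HTS format. Detection followed 2 hr of FRET substrate loading at room temperature.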

Assay [5] can be described thus: qHTS assay to identify small molecule antagonists of the retinoid-related orphan receptor gamma (ROR-gamma) signaling pathway - cell viability counter screen (AID 1159520). Further: nearly all actives have a fitted effect of over 50% in size. A digest of the protocol:
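Tet-on ROR gamma CHO cells were given compounds for 2 hr, then doxycycline hyclate at 1 uM final, and incubated 16 hr at 37 C. Viability was measured as ATP content by CellTiter-Glo luminescence.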

The target of assay [6] is Nuclear receptor ROR-gamma (Homo sapiens) (UniProt P51449). Nature of the assay: qHTS assay to identify small molecule antagonists of the retinoid-related orphan receptor gamma (ROR-gamma) signaling pathway (AID 1159521; further: nearly all actives have a fitted effect of over 50% in size; further: potency means the concentration at half of the fitted maximal effect). A digest of the protocol:
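Inducible-expression reporter assay: doxycycline (1 uM final) switched on RORγ in CHO cells bearing a ROR response element-luciferase construct, with test compounds present from 2 h beforehand. Decreased luminescence after 16 h defined antagonist activity.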

Assay [7] can be described thus: qHTS assay to identify small molecule agonists of the AP-1 signaling pathway - cell viability counter screen (AID 1159525; calls by dose curve; further: nearly all actives have a fitted effect of over 55% in size; further: potency means the concentration at half of the fitted maximal effect). A digest of the protocol: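 AP-1-bla ME-180 cells in Opti-MEM with 0.5% dialyzed FBS, compound exposure 5 h at 37 C in 15-point titration. Viability read in the same wells as ATP content by CellTiter-Glo luminescence, normalised to tetra-n-octylammonium bromide and DMSO controls.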

A short description of assay [8]: qHTS assay to identify small molecule agonists of the AP-1 signaling pathway (AID 1159526; calls by dose curve).
Assay [9] addresses Retinoic acid receptor RXR-alpha (Homo sapiens) (UniProt P19793). The assay is described as follows: qHTS assay to identify small molecule agonists of the RXR signaling pathway (AID 1159527; calls by dose curve; further: nearly all actives have a fitted effect of over 35% in size). A digest of the protocol:
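Compounds in DMSO were added to RXR-alpha-UAS-bla HEK 293T cells kept in 2% charcoal-stripped serum, and incubated 16 hr at 37 C with 5% CO2. Reporter signal came from a 2 hr B/G FRET substrate step.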

Assay [10] can be described thus: qHTS assay to identify small molecule agonists of the RXR signaling pathway - cell viability counter screen (AID 1159529). Further: nearly all actives have a fitted effect of over 50% in size. Further: potency means the concentration at half of the fitted maximal effect. The gist of the method:
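Counter screen: CellTiter-Glo luminescence. Cells: RXR-alpha-UAS-bla HEK 293T. Medium: 2% charcoal-stripped FBS. Treatment: 16 h, 37 C. Reagent incubation: 30 min, RT.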

A short description of assay [11]: qHTS assay to identify small molecule antagonists of the retinoid acid receptor (RAR) signaling pathway - cell viability counter screen (AID 1159551). Further: nearly all actives have a fitted effect of over 35% in size. A digest of the protocol:
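Seed C3RL4 cells; next day add compound, then retinol to 1 uM final; incubate 6 h at 37 C; add CellTiter-Glo; read luminescence after 30 min at RT.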

Assay [12] can be described thus: qHTS assay to identify small molecule agonists of the endoplasmic reticulum stress response signaling pathway - cell viability counter screen (AID 1159517; calls by dose curve). A digest of the protocol:
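Counter-screen wells were identical to the reporter wells. Cells were plated at 1,500 per well and dosed for 5 hr, then read for luminescence 30 min after CellTiter-Glo addition.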

Assay [13] in a line: qHTS assay to identify small molecule agonists of the retinoic acid receptor (RAR) signaling pathway (AID 1159553). Further: potency means the concentration at half of the fitted maximal effect. Particulars: C3RL4 RARE luciferase reporter, agonist, 6 h; activation: at 73.3 µM (top of the series). The gist of the method: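 Activation of retinol signaling was monitored via a RARE luciferase reporter in C3RL4 cells. After 6 hr compound treatment at 37 C, detection reagent was added for 30 min at room temperature before luminescence reading.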

Assay [14] can be described thus: qHTS assay to identify small molecule antagonists of the retinoic acid receptor (RAR) signaling pathway (AID 1159552; further: nearly all actives have a fitted effect of over 50% in size; further: potency means the concentration at half of the fitted maximal effect). A digest of the protocol: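 Antagonism of retinol-induced RARE reporter activity was measured in C3RL4 cells. Exposure to compounds and 1 uM final retinol lasted 6 hr at 37 C, with luminescence as endpoint.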
A short description of assay [15]: qHTS assay to identify small molecule antagonists of the estrogen related receptor (ERR) signaling pathway - cell viability counter screen (AID 1224818).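 Further: viability measured after 17.5 h of compound exposure.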 The gist of the method: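 In the same ERR cell assay, compound-treated wells (17.5 h, 37 C) were multiplexed with a fluorogenic viability reagent, CellTiter-Fluor, read after 30 min to flag cytotoxic substances.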

The nature of assay [16]: qHTS assay to identify small molecule antagonists of the estrogen related receptor signaling pathway with the pleiotropic PPARgamma coactivator (PGC) cell viability counter screen (AID 1224822). A digest of the protocol: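 Compounds in DMSO, with positive and negative controls, were applied to PGC/ERR cells (2,000/well) and left 17.5 h at 37 C before CellTiter-Fluor detection.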

Inconclusive results are not listed. Activity calls are given as the source filed them. Unless noted, the call rests on the fitted dose curve; in most records, active means well fitted curve in the direction sought with a large enough effect in the repeat runs; inconclusive means weak or mixed curves; inactive means no such curve, though single readings can be large; an effect the other way counts as inactive or inconclusive.

Sequence of Retinoic acid receptor RXR-alpha (Homo sapiens) (P19793 whole entry, looked up): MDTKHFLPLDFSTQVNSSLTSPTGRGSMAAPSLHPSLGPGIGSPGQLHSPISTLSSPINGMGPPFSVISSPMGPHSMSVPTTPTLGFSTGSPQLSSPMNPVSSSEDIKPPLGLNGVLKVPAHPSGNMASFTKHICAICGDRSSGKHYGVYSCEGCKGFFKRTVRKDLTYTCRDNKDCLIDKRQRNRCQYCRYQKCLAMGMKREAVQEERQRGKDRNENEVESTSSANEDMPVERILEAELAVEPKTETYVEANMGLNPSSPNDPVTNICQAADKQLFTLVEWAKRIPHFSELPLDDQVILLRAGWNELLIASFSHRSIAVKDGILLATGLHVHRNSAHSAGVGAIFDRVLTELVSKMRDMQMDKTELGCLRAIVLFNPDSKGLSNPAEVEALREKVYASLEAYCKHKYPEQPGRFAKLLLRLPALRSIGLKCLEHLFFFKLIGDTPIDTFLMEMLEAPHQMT

On to `O=C(OC(=O)c1ccccc1)c1ccccc1`, for which the Potency entry in [1], in assay [2], in assay [3], in assay [4], in assay [5] and in assay [6] was “inactive” throughout. Also, the Potency result in assay [7], in assay [8], in assay [9], in assay [10] and in assay [11] was “inactive” throughout.

In the case of `O=[N+]([O-])c1cc(C2CCCCC2)c(O)c([N+](=O)[O-])c1`, the Potency result in [3], in [4], in [12], in [7], in assay [9] and in assay [11] was “inactive” in each case. Moreover, in assay [13], the Potency entry was “inactive”. In addition, in assay [6], the Potency is 4.31 µM (active).

As to `C=CC(C)(CCC=C(C)C)OC(=O)CC(C)C` (stereo unspecified), the Potency result in assay [1], in assay [2], in [3], in [12], in assay [5] and in [6] was “inactive” throughout. Also, the Potency result in assay [7], in assay [8], in assay [9], in assay [10], in [11] and in assay [14] was “inactive” each time. Also, the Potency result in assay [13] is “inactive”.

Consider `Cc1cc2c(OCC(CNC(C)(C)C)OC(=O)c3ccccc3)cccc2[nH]1` (stereo unspecified), for which the Potency entry in [1], in [2], in assay [3], in [4], in [12] and in [5] was “inactive” throughout. Besides, the Potency result in [7], in assay [8], in [9], in assay [10], in assay [11] and in assay [13] was “inactive” each time.

Regarding `CNC(=O)c1cnn(-c2nc(N)c3ncn([C@@H]4O[C@H](CO)[C@@H](O)[C@H]4O)c3n2)c1`, the Potency entry in assay [1], in assay [2], in assay [3], in assay [4], in assay [12] and in assay [5] was “inactive” in each case. Moreover, the Potency result in [7], in [8], in [9], in assay [11], in [14] and in assay [13] was “inactive” in each case.

`O=C(O)c1cccc(-c2noc(-c3ccccc3F)n2)c1`: the Potency entry in [1], in [3], in assay [4], in assay [5], in [8] and in assay [10] was “inactive” throughout. Further, the Potency entry in assay [11] was “inactive”. In addition, the Potency in assay [14] is 0.422 µM (active); in [13], 0.003 µM (active).

Take `COc1ccccc1N1CCN(CC(O)COc2cccc3ccccc23)CC1` (stereo unspecified): the Potency entry in assay [1], in [2], in assay [3], in assay [4], in assay [12] and in assay [5] was “inactive” each time. Moreover, the Potency entry in [11] and in assay [13] was “inactive” each time. In addition, the Potency in [7] is 23.9 µM (active); in assay [10], 12 µM (active); in assay [14], 26.6 µM (active). Moreover, the compound was called inactive in [15] and in assay [16].

For `C=C(C)C(=O)OCCCCCCCCCCCCC`, the Potency entry in assay [1], in assay [2], in assay [3], in assay [4], in assay [5] and in [6] was “inactive” throughout. Further, the Potency result in assay [7], in assay [8], in [9], in [10], in assay [11] and in assay [14] was “inactive” each time. Besides, in assay [13], the Potency result is “inactive”.

On to `CC1(CN2CCC(n3c(=O)[nH]c4ccccc43)CC2)OCc2ccccc2-n2cccc21` (stereo unspecified), for which the Potency result in [2], in assay [3], in [4], in [7], in assay [11] and in assay [13] was “inactive” each time. In addition, in assay [14], the Potency is 29.8 µM (active).

On to `O=c1[nH]c2ccc(Cl)cc2o1`, for which the Potency entry in [1], in [2], in assay [3], in [12], in assay [5] and in assay [6] was “inactive” each time. The Potency result in [7], in assay [8], in [9], in [10], in assay [11] and in [14] was “inactive” throughout. Also, the Potency result in [13] was “inactive”.
